Calb FLC – affects C. albicans growth with fluconazole; C. albicans CaCi-2 (fluconazole-resistant clinical isolate) + fluconazole, Alamar Blue growth, 48 h; growth inhibition, % (concentration not given with the values); AID 1979; 300,000 tested, 0.57% active;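 active = growth inhibition above about 58% in most replicates, limit read from the data, passing the limit was not always enough; inconclusive = exactly half the replicates above a set limit; inactive = most replicates below a set limit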;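 also: all wells also contain fluconazole at 8 µg/ml as a sub-toxic cotreatment; 0% = median of DMSO wells and 100% = median of geldanamycin control wells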
Mdm2-MdmX inh – inhibitors of human Mdm2/MdmX interaction; SaOS-2 split-luciferase Mdm2/MdmX complementation, luminescence; inhibition, % at 8 µM; 330,000 tested, 3% active; AID 485346;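 active = inhibition of at least 50% at 8 µM in the primary screen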
SKKanGAS inh – inhibitors of SKKanGAS S. pyogenes growth in kanamycin (SK-promoter or general growth effect). AID 1662. BacTiter-Glo, 6 h. inhibition, % at 7.5 µM. 300,000 tested, 1.3% active;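 active = mean replicate score, as percent of positive control median, at least 50; inconclusive = mean below 50 but one replicate at or above 50; inactive = mean and every replicate below 50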;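 also: strain carries kanamycin resistance gene driven by streptokinase promoter and grows in 40 µg/ml kanamycin; loss of luminescence reflects streptokinase promoter inhibition or plain growth inhibition; 0% = median of DMSO wells and 100% = positive control at its reference dose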
Beta apoptosis – blocks beta cell apoptosis. AID 435005. 300,000 tested, 0.8% active. protection from apoptosis, % (concentration not given with the values). INS-1E cytokine-induced death, ATP luminescence, 48 h; percent of positive-control rescue, neutral wells zero;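 active = Every replicate reaches about 75%, or at least half do and their mean reaches it too, limit read from the data; inconclusive = At least half of replicates reach the limit but their mean does not; inactive = Under half of replicates reach the limit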;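 also: 0% = cytokine-treated negative control wells and 100% = positive control rescue; higher means more ATP so stronger rescue from cytokine killing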
CSC inhib – blocks cancer stem cells. cancer stem cell-like cells viability, luminescence. inhibition, % at 7.5 µM. 300,000 tested, 1.1% active. AID 2717; in the data active = inhibition above about 75%; inconclusive = no clear call, values can overlap the other calls; tested in HMLE shEcad cells
MPTP inh – blocks calcium-induced mitochondrial swelling. isolated mouse mitochondria, Ca2+ swelling absorbance, 30 min. inhibition, % at 10 µM. 360,000 tested, 1.4% active. AID 602449;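 active = inhibition of 50% or more, scaled per plate between neutral and stimulator controls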;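 also: 0% = DMSO wells given calcium and 100% = 1 mM EGTA wells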
* = called active by the depositor; ? = inconclusive; . = no result given. In the library only some 5.4% were active in any assay of this set; here they are far more common.

SMILES | Calb FLC | Mdm2-MdmX inh | SKKanGAS inh | Beta apoptosis | CSC inhib | MPTP inh
CC(C)n1c(N2CCN(C(=O)Nc3ccc(Cl)cc3)CC2)nc2ccccc21 | 73* | 34 | 11 | -1 | -12 | 9
Cc1ccc(C(=O)Nc2ncc(Cc3ccccc3)s2)o1 | -1 | -104 | 23 | . | 97* | -4
Cc1cc(C)n(-c2nc(SCC(=O)O)c3c4c(sc3n2)CCCC4)n1 | 5 | 21 | 57* | 1 | 13 | .
Cc1ccc(CSc2nc3sc(C)c(C)c3c(=O)n2Cc2ccco2)cc1 | -13 | 17 | 78* | 2 | ? | 6
CC1(C)CCCN(C(=O)N2c3ccccc3Sc3ccccc32)C1 | -5 | -5 | 80* | . | 24 | 2
Cc1ccc(C(=O)Nc2cccnc2)cc1S(=O)(=O)N1CCCCCC1 | 6 | 23 | -2 | -2 | 1 | 2
CCOC(=O)CNC(c1ccccc1)c1cc(Br)ccc1NC(=O)CCN1CCOCC1 (configuration not stated) | 111* | 48 | -6 | -11 | 15 | 0
O=C(CSc1ccc2ccccc2n1)N/N=C/c1ccc(O)cc1 | 39 | -18 | 10 | -1 | 57 | 0
CCC(=O)N1N=C(c2cccs2)CC1c1ccc(C)cc1 (configuration not stated) | 11 | -12 | 17 | 3 | -6 | 0
FC(F)(F)c1cc(-c2ccc(Cl)cc2)nc(NCc2cccnc2)n1 | 1 | 16 | -2 | 6 | 77* | 0
O=C(O)c1cc(N/N=C/c2ccc3c(c2)OCCO3)ccc1Cl | . | . | . | 4 | -12 | -1
CCOc1ccc(-c2nc(N)ncc2Oc2ccc(OC)cc2)c(O)c1 | -10 | 14 | 9 | -22 | -1 | 1
CC1=C(/C=C/C(C)=N\NC(=O)c2ccncc2)C(C)(C)CCC1 | 2 | 18 | 57* | -2 | -9 | -6
CC(=O)Nc1ccc2nc(SCC(=O)Nc3ccc(N4CCOCC4)c(Cl)c3)sc2c1 | -4 | -9 | 11 | -6 | -2 | 2
Cc1nc2cc(NC(=O)CS(=O)(=O)c3ccccc3)ccc2s1 | 10 | -10 | 8 | . | -17 | -1
CN(C)c1ccc(/C=C2\CCC/C(=C\c3ccccc3)C2=O)cc1 | -2 | . | 2 | 1 | 86* | 3
O=C(c1ccccc1)c1ccc2nc(-c3ccc(NC(=O)c4ccccc4Br)cc3)[nH]c2c1 | 76* | 29 | 28 | . | . | -1
Cn1c(N/N=C/c2cccs2)cc(=O)n(C)c1=O | 29 | 30 | 1 | 0 | 3 | -1
Cc1ccc(-n2nnnc2-c2cnc(N3CCCC3)nc2C(F)(F)F)cc1 | 4 | 1 | 2 | -5 | -2 | -1
Oc1c(Cl)cc(Cl)cc1C(C#Cc1ccccc1)N1CCOCC1 (configuration not stated) | 2 | 6 | 90* | 1 | 35 | 8
O=C(CN1c2ccccc2Sc2ccccc21)N/N=C/c1ccc(Cl)cc1Cl | 8 | 42 | 33 | 0 | 25 | -1
c1ccc(-c2[nH]ncc2CN2CCN(Cc3ccc4c(c3)OCO4)CC2)cc1 | 3 | 0 | -8 | 2 | -4 | 1
CCOc1ccc(NC(=O)c2c(NC(=O)CNCCN3CCOCC3)sc3c2CCC3)cc1 | -3 | 15 | 90* | . | 0 | -1
CCOC(=O)CN(C(=O)COc1nc(C)cc(C)c1C#N)c1ccc(F)cc1 | -2 | -2 | 0 | . | . | 4
CCn1c2ccccc2c2cc(/C=N/NC(=O)c3cc(O)cc(O)c3)ccc21 | 14 | -5 | 24 | 3 | 84* | 0
SMILES | Calb FLC | Mdm2-MdmX inh | SKKanGAS inh | Beta apoptosis | CSC inhib | MPTP inh
Cc1cccc(NC2=C(NC(=O)c3ccccc3)C(=O)c3ccccc3C2=O)c1 | -20 | 9 | 26 | 78* | 16 | 5
COc1ccc(NS(=O)(=O)c2cccc(NC(=O)CCC(=O)c3ccc(Cl)cc3)c2)cc1 | -1 | 31 | 51* | 3 | 18 | 45
Cc1ccc(S(=O)(=O)NNC(=O)c2ccc(NC(=O)C3CC3)cc2)cc1 | 111* | 11 | . | 2 | 4 | 3
COc1ccc(-c2nnn(CC(=O)Nc3sc4c(c3C#N)CCCC4)n2)cc1 | 34 | 31 | -6 | 3 | 13 | 9
O=C(O)CCn1cc(/C=C/C(=O)c2ccc(Cl)cc2)c(-c2ccc(Br)cc2)n1 | . | . | . | -8 | 106* | 1
CCc1nnc(NC(=O)CSc2nnc3ncccn23)s1 | 4 | 3 | -2 | -6 | -2 | 0
CCNC(=O)C1(C)CCCN(Cc2cccc3c2OCCO3)C1 (configuration not stated) | . | . | . | . | . | 1
CCN(CC)c1nc(Nc2ccc([N+](=O)[O-])cc2)nc(N(CC)CC)n1 | 2 | 40 | 65* | 15 | 69 | 2
O=C(CSc1nc(Nc2ccccc2)nc(N2CCOCC2)n1)Nc1cccc([N+](=O)[O-])c1 | 6 | 37 | 25 | 17 | -8 | 7
Cc1ccc(-n2c(SCC(=O)Nc3ccc4c5c(cccc35)CC4)nc(O)cc2=O)cc1 | 24 | 13 | 52* | -8 | 1 | 16
CCN(CC)CCCNC(=S)N1CCN(c2nc(-c3ccc(F)cc3)cs2)CC1 | -8 | 47 | -2 | 17 | 93* | 12
CC1CCCCN1Cc1nc2c(c(=O)n(C)c(=O)n2C)n1CCc1ccccc1 (configuration not stated) | -3 | 15 | 0 | -2 | -16 | 0
FC(F)(F)c1cc(-c2ccccc2)nc(N2CCCCCC2)n1 | -2 | 26 | 86* | 2 | 24 | 7
COc1ccccc1NC(=O)NNC(=O)c1cc2ccccc2cc1O | 86* | 10 | -4 | -3 | 17 | 6
Cc1nn(-c2ccccc2)c(C)c1C(=O)Nc1nnc(-c2ccco2)o1 | 84* | 3 | 6 | 4 | 15 | -1
CCCCCCCCOC(=O)c1ccc(N)cc1 | -42 | -6 | 8 | 6 | 34 | 2
COc1ccc(-c2ccc(-c3cc(=O)oc4cc(OC)c(OC)c(OC)c34)cc2)cc1OC | . | 39 | . | . | . | 0
O=C(Nc1ccc(O)cc1)c1ccc(NC(=O)c2cccs2)cc1 | 4 | -13 | -2 | -5 | 85* | -1
CCCCOc1cccc(C(=O)NNC(=S)NC2CCCCC2)c1 | 105* | 8 | 11 | 7 | . | 6
C=C(CC[C@@H](O)C(C)(C)O)[C@H]1CC[C@]2(C)[C@@H]1CCC1[C@@]3(C)CCC(=O)C(C)(C)C3CC[C@]12C (some centres not stated) | . | 48 | . | 10 | 109* | 0
OC(COc1cccc2ccccc12)CN1CCN(c2ccc(Cl)cc2)CC1 (configuration not stated) | 9 | 24 | 57* | -2 | 77* | 4
CN(C)c1cc(N/N=C/c2ccc(Cl)cc2)nc(N(C)C)n1 | 98* | . | -21 | . | . | 3
Cc1cccc(C(=O)N[C@H](C(=O)Nc2nc3ccc(S(C)(=O)=O)cc3s2)C(C)C)c1 | 36 | 1 | 9 | 0 | -12 | -1
COc1cccc(S(=O)(=O)Nc2ccc(C(=O)Nc3ccncc3)cc2)c1 | 4 | -2 | -3 | 2 | 63 | 13
CC(=O)OCC1=C(C(=O)O)N2C(=O)C(NC(=O)COc3ccc(F)cc3)C2SC1 (configuration not stated) | . | 5 | . | . | . | -4

Source: PubChem BioAssay (several laboratories)
